From PubChem BioAssay
CYP2C19 inh – human CYP2C19 inhibition; P33261; CYP2C19 Supersomes, luciferin-H EGE luminescence, 30 min; inhibition, % at 5 µM; actives 21% (n = 96,000); AID 778;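 active = CYP2C19 inhibition above a set limit at 5 µM in the primary screen, cut at about 50% in these data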;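 note: plate controls were negative control wells for no effect and 2.5 mM tranylcypromine positive control for full effect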
CYP2C19 act – cytochrome P450 2C19 (human) activation; P33261; recombinant CYP2C19, luciferin-H EGE luminescence; active compounds read high; 0 = fully inhibited enzyme, 1 = untreated enzyme; activation factor at 5 µM; 96,000 tested, under 10 active;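 active = activation factor of at least 2 at 5 µM in the primary screen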;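 note: 0 = wells with 2.5 mM tranylcypromine and 1 = vehicle-only wells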
Cav32 inh – blocks human Cav3.2 T-type calcium channel | B-score at 10 µM | O95180 | actives 4% (n = 100,000) | Cav3.2-expressing cells, Fluo-4 calcium fluorescence FDSS; active compounds read low;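 active = single-dose well whose peak fluorescence ratio is a statistical outlier from its plate by either plate-standardised score or position-corrected B-score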
CYP2C9 inhib – inhibitors of human CYP2C9; actives 20% (n = 96,000); CYP2C9 Supersomes, luciferin-H conversion, luminescence; inhibition, % at 5 µM;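 active = blocking of liver enzyme CYP2C9 beyond about 50% at 5 µM, limit read from the data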
CYP2C9 act – activators of human CYP2C9; AID 1024; P11712; recombinant CYP2C9, luciferin-H conversion, luminescence; active compounds read high; factor 1 = untreated enzyme, 0 = blocked; actives 1.4% (n = 96,000); activation factor at 5 µM;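 active = activation factor of 2 or more for CYP2C9 at a 5 µM dose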;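 note: 0 = sulfaphenazole-blocked wells and 1 = vehicle-only wells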
Numbers without * were called inactive; / = not tested or not shown. A selection: hits, their analogues and other compounds. The true share with any hit is near 27%.

SMILES	CYP2C19 inh	CYP2C19 act	Cav32 inh	CYP2C9 inhib	CYP2C9 act
Cc1ccc(CNC(=O)c2cc3c(C)nc4ccccc4c3o2)cc1	14.2	0.9	-1.06	9.6	0.9
COc1cccc(NC(=O)Nc2ccc3c(c2)N(C)C(=O)CS3)c1	64.8*	0.4	-0.767	-3.6	1
CCOC(=O)c1ccc(NC(=O)CCc2c(C)nc3ncnn3c2C)cc1	/	/	0.179	/	/
N#CCSc1ncnc2c1cnn2CCO	-9.3	1.1	0.357	-9.3	1.1
CC1(OC(=O)C2CCCC2)C(=O)C=C2C=C(C3CC3)OC=C2C1=O (stereo not drawn)	/	/	-0.755	/	/
CC1(C)Cc2c(sc3c2c(=N)n(Cc2ccco2)c(=O)n3CC(=O)Nc2cccc(Cl)c2)CO1	28.5	0.7	-5.22*	44.6	0.6
O=C(Nc1ccc(N2CCOCC2)cc1)C1CCCN(S(=O)(=O)c2cccc(C(F)(F)F)c2)C1 (stereo not drawn)	63.2*	0.4	0.0739	12.1	0.9
O=C(Nc1ccccc1)N1CCN(Cc2ccc3c(c2)OCO3)CC1	4.1	1	-5.54*	-11.9	1.1
O=C(Nc1cccc(C(F)(F)F)c1)/C(=C/c1ccco1)NC(=O)c1cccs1	34.3	0.7	/	12.7	0.9
CSc1nsc(/C=C/Nc2ccc(Cl)cc2)c1C#N	3.3	1	-0.422	32.5	0.7
CC1CC(C)CN(C(=O)CSc2nnc(-c3ccc(Cl)s3)o2)C1 (stereo not drawn)	38.8	0.6	-3.41*	18.2	0.8
COc1cccc(NC(=O)CSc2nnc(-c3cc(C)n(-c4ccccc4)c3C)o2)c1	49.6	0.5	-3.61*	77.6*	0.2
CCOc1cccc(/C(O)=C2/C(=O)C(=O)N(CCOC)C2c2ccco2)c1 (stereo not drawn)	-5.8	1.1	0.562	11.4	0.9
COc1cc(NC(=O)Nc2cccc(C(C)=O)c2)cc(OC)c1OC	17.9	0.8	0.247	21.3	0.8
Cc1ccc(S(=O)(=O)N2CCCN(S(=O)(=O)c3ccc4c(c3)OCCO4)CC2)cc1	26.7	0.7	-0.618	-171.1	2.7*
CC(=O)Nc1ccc(C(=O)n2cnc3cc(C)c(C)cc32)cc1	38.1	0.6	0.326	44.8	0.6
Cc1cc(C)c2c(n1)nn1c(C)c(CCC(=O)NCc3ccco3)c(C)nc21	-10.5	1.1	1.16	-0.9	1
N#Cc1nc(Cc2cccc3ccccc23)oc1NCCN1CCCCC1	-4.1	1	-0.608	-4.6	1
O=C(NCCCn1ccnc1)C(Cc1ccccc1)N1C(=O)c2ccccc2C1=O (stereo not drawn)	63.8*	0.4	1.15	62.2*	0.4
O=C(NCCCN1CCCC1=O)c1ccc(Cl)c(NS(=O)(=O)c2ccc(F)cc2)c1	-7.0	1.1	0.598	21.5	0.8
Cc1ccc(C)n1-c1ccc(N2CCOCC2)c(Br)c1	14.5	0.9	-3.4	6.3	0.9
O=C(Oc1ccc(N2C(=O)CCC2=O)cc1)c1ccccc1	/	/	-0.441	/	/
CC1(C)CC(=O)C(C=Nc2ccc3cn[nH]c3c2)=C(O)C1	53.8*	0.5	-0.0331	17.4	0.8
O=C(CSc1nc2ccccc2[nH]1)NC(=O)NCc1ccco1	57.2*	0.4	0.152	21.9	0.8
CCN=c1sc2ccccc2n1CC(O)COc1ccccc1 (stereo not drawn)	98.8*	0	-4.17*	92.8*	0.1
SMILES	CYP2C19 inh	CYP2C19 act	Cav32 inh	CYP2C9 inhib	CYP2C9 act
Cc1ccc2cccnc2c1NC(=S)NC(=O)c1ccccc1	39.1	0.6	0.351	13.7	0.9
COc1ccc(N2CC(C)Cn3c2nc2c3c(=O)n(Cc3ccc(F)cc3)c(=O)n2C)c(OC)c1 (stereo not drawn)	-13.9	1.1	-4.67*	7.5	0.9
COC(=O)c1sccc1NC(=O)Nc1cccc(Cl)c1Cl	-6.7	1.1	0.679	-1.9	1
CCCc1cc(C(=O)NCc2ccccc2)no1	58.3*	0.4	-0.14	12.4	0.9
COc1ccccc1N1CCN(/N=C/C=C\c2ccco2)CC1	18.5	0.8	-0.799	0.6	1
COCCNC(=O)CSc1nc(-c2ccc(OC)c(OC)c2)cc(C(F)(F)F)n1	35.5	0.6	0.208	60.5*	0.4
COc1ccc(N(CC(=O)N2c3ccccc3CC2C)S(=O)(=O)c2c(C)noc2C)cc1 (stereo not drawn)	88.1*	0.1	-4.49	92.5*	0.1
Cc1cccc(N(C)C(=O)c2cc3cc4ccc(C)cc4nc3o2)c1	70.1*	0.3	-5.1*	24.2	0.8
O=C(Nc1ccccc1F)c1ccc(CNS(=O)(=O)c2cccc(C(F)(F)F)c2)cc1	-1.4	1	/	-31.3	1.3
CCOC(=O)CSc1nnc(CNc2ccc(Cl)cc2)n1Cc1ccccc1	/	/	-0.821	/	/
CCCCN(Cc1ccccc1)C(=O)C1CCCN(S(=O)(=O)c2cnc[nH]2)C1 (stereo not drawn)	62.9*	0.4	-0.35	35.8	0.6
CCCN(CCC)CCNC(=O)C1c2ccccc2C(=O)N(CCOC)C1c1ccc(F)cc1 (stereo not drawn)	0.6	1	1.27	-32.6	1.3
CCOC(=O)c1cc2sccc2n1CC(=O)Nc1ccc(OC)c(OC)c1	87.4*	0.1	-0.417	45.8	0.5
CCC(C)[C@H](N)c1cn([C@@H](CCCCN)C(=O)N2CCNCC2)nn1 (stereo partly drawn)	/	/	0.533	/	/
CCS(=O)(=O)NCCc1csc(C)n1	-7.7	1.1	0.712	-3.5	1
C=CCn1c(NCc2c[nH]c3ccccc23)nc2ccccc21	/	/	-3.56	/	/
COc1ccc(NC2c3ccccc3C(=O)N2c2ccccn2)cc1Cl (stereo not drawn)	76.0*	0.2	-1.95	61.1*	0.4
O=C(NC1CCCCC1)C(c1ccccc1F)N(Cc1ccco1)C(=O)Cn1nnc2ccccc21 (stereo not drawn)	7.7	0.9	/	-6.2	1.1
CCOC(=O)c1ccccc1NCN1C(=O)CSC1=O	-7.2	1.1	0.331	-18.8	1.2
CC1=CN2C(=NC(=O)CC2(C)C(=O)N(CC(=O)NC2CCCC2)c2ccccc2C)C=C1 (stereo not drawn)	/	/	-0.23	/	/
CCOC(=O)CSCc1c(C#N)c2ccccc2n1C	99.7*	0	-0.745	-7.7	1.1
c1ccc(CNc2ccc3c(c2)ncn3C2CCCCC2)nc1	8.2	0.9	-0.0799	13.4	0.9
Cc1nn(C)c(=O)n1-c1ccc(OCc2ccccc2)cc1	56.5*	0.4	0.749	33.2	0.7
COc1ccc(Cl)cc1C(=O)Nc1ccc2c(c1)OCO2	59.3*	0.4	-2.67	-231.7	3.3*
O=C(c1ccccc1)N1CCN(c2ncnc3sc4c(c23)CCC4)CC1	92.2*	0.1	0.27	82.9*	0.2
COc1ccc(OC)c(C2C(C(=O)Nc3cccnc3)=C(C)NC3=C2C(=O)CCC3)c1 (stereo not drawn)	55.7*	0.4	0.0382	98.2*	0
Nc1ccc(-c2nc3ccccc3[nH]2)cc1	-7.5	1.1	1.39	-11.1	1.1
CCSc1nnc(-c2ccccc2NC(=O)CC)c(=O)[nH]1	-12.9	1.1	/	24.9	0.8
